Reference: PMC12136788
Positions count from the first letter of the chain named. In all, about 24,000 sequences were measured (“enrichment r”: median about 0.99, highest 2% from about 3.7 on). The full list was thinned out, with the highest values kept by preference.

T1: UNK ZnF1-3 (human, UniProt Q9C0B0 31-174)
T1 sequence: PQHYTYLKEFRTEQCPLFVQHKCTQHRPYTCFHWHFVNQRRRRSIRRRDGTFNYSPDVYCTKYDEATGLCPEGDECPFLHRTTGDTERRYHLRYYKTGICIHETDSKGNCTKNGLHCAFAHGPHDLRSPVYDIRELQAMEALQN

B1: 52098632_52100650_1216_3pUTR_ENSG00000128872_ENST00000249700|human|control|control (ssRNA)
RNA: GGGAGUUCUACAGUCCGACGAUCUACCUUCGGUCUGCUUCAACUCUCUUCUUACGAACCAGGUCAUUAUUCUUUGUGAUGGCAGCUGCCACCCUUGUUCGUGGCCCUUGCUUGGUAAACUGGUAUCCAAACUUGAGGAUCCUUCAACAGAGGAUUGAGCAUCA
B2: chr5:121736274:121736275:+_ENSMUSG00000042744_ENSMUST00000119892|mus_mus|FALSE|FALSE (ssRNA)
RNA: GGGAGUUCUACAGUCCGACGAUCCUGGUGAAUGCACAUGGCGCCAACAUGGUGCAGUAACUGGUUUAUGACUUCAUUUGUGCUAAUGGCCUCUUCUUUGGGCUCGGUGAUGAUAUGGCUGACACCCAGUCUCUGGCACACGUACAACAGAGGAUUGAGCAUCA
B3: chr3:128198961:128198962:-_ENSG00000179348_ENST00000341105|hu_hu|motif|central (ssRNA)
RNA: GGGAGUUCUACAGUCCGACGAUCACUGGACCCAAAAAGAGUUUAAAAAUAAAACAAUUAACUCAUCAGCGAGUUAAGCCGGUGCAUUUUUUUAAUAUUUUUUCUUUUGUCUCAGAGUAGGAGGCGAGGGGGUUGAAGGGUUAGCAACAGAGGAUUGAGCAUCA
B4: chr12:48362563:48362564:+_ENSG00000134291_ENST00000256686|hu_hu|hu_hu_hu_mus_False|58_78 (ssRNA)
RNA: GGGAGUUCUACAGUCCGACGAUCUCCGUCAAGCCCUUCGAUAGACCCUUGCGGGGGUGGUAAAAACCACUUUGUAUUUCUAAAAAAAAGAAACGCCAAAAACUUUCCAAAAAGCGGGGGUGGGGUGAGGCGGGAGGGGGAGGUCAACAGAGGAUUGAGCAUCA
B5: 119691784_119693947_668_CDS_ENSG00000158290_ENST00000371322|human|control|control (ssRNA)
RNA: GGGAGUUCUACAGUCCGACGAUCGAGUUCUUCUAAAUUGUACUUAAUUGAAGUACUAUUCUGAAUAGCUUCCACUGCUUCUUUCAGUUUUUGCCAGGUUUCAUCUGUGUAGUUUUCUGGUAAUUUAGGCUUAUCUUUAAAGUUCAACAGAGGAUUGAGCAUCA
B6: chr14:105235747:105235748:-_ENSG00000142208_ENST00000407796|hu_hu|FALSE|FALSE (ssRNA)
RNA: GGGAGUUCUACAGUCCGACGAUCACUUUUAUUGAAGAAUUUGGAGGGAAGGUUCCAUAUUAUAUUAUAAUAGUAAAAAUACUAAAGUUGAAUGUUGUAAAAAAACGCCGUGGUGCAGCGGCAGCGGCAGCGUCUGGCCAGGAGCAACAGAGGAUUGAGCAUCA
B7: chr2:151326667:151326668:-_ENSG00000115963_ENST00000263895|hu_hu|FALSE|FALSE (ssRNA)
RNA: GGGAGUUCUACAGUCCGACGAUCUUUAUUUGUCUUAUUUACACAUGCCAAGGUGGCAACGUGAAAAAUGUCUCUGACGCUAUUUUCCGACUGUAAAGCUGAGCAUUCGAUAUAAGUAGCUGCUCCAAUCUGUUUGGCCAUAUUCAACAGAGGAUUGAGCAUCA
B8: chr17:55760890:55760891:+_ENSG00000153944_ENST00000284073|hu_mus|FALSE|FALSE (ssRNA)
RNA: GGGAGUUCUACAGUCCGACGAUCCAAUUUCAUAUGCAAUAUAAUACAGAAAGCAUGGCUGACCUUCAAUUUUAAAAAAAAAUGUAGUAAACUAUAUUGCUUUAUUCUUGAAGAUGCUGCUGCGGUGGGUGGAUGGCAGAGCGACAACAGAGGAUUGAGCAUCA
B9: chr2:129025431:129025432:+_ENSMUSG00000027397_ENSMUST00000028880|mus_mus|motif|central (ssRNA)
RNA: GGGAGUUCUACAGUCCGACGAUCUUGCCACAGUAGAUUCCAUUCUCUAGUGUAGUGGUUCUUUAAAUAAUAAGAGAAUUACGGAGCGGCUUUUGAGAUGUGUAAACGGAAUGAGGUAUCAAAAUGCUAUAAUAAAUAGUAUAUCAACAGAGGAUUGAGCAUCA
B10: chr14:105235747:105235748:-_ENSG00000142208_ENST00000407796|hu_mus|FALSE|FALSE (ssRNA)
RNA: GGGAGUUCUACAGUCCGACGAUCGAAAAGCAAUUUUUAUUGAAUUUGGAGGGACAGUUUCUUAUUAUAAUAGUAAAAAUGCUGAAGCUGAAUGUUGUAAAAAACGACAUGGUGCAGCAAUGGCCAGCGUCUGGCCGGGAGGGGCAACAGAGGAUUGAGCAUCA
B11: chr14:21319500:21319501:-_ENSMUSG00000021816_ENSMUST00000161445|mus_hu|motif|central (ssRNA)
RNA: GGGAGUUCUACAGUCCGACGAUCGAGUUGUAUUCCAGGGCAUGAGGGAAGCAGGCCACCAAAGUAAAGGGAAAUACCAAACGGCAGUGGCAAUCAAUACAGGUCAAUAAUUGUGAAAAAUUAGCACAUGGUUCCAUUUAGUUUCAACAGAGGAUUGAGCAUCA
B12: 23376367_23376487_1679_3pUTR_ENSMUSG00000026158_ENSMUST00000027343|mouse|control|control (ssRNA)
RNA: GGGAGUUCUACAGUCCGACGAUCAUUUGAAAACACAUCCUAAAUGUAUUCUUUUAUUGGAUCUGGUCUUAAAACUUCUUAUUUAAUGUCCAAUUCAUUGUGAUCCAAAAUAAAAAGGCUUACAGCAAAAGUCACAGGUGGCCACAACAGAGGAUUGAGCAUCA
B13: chr10:71978566:71978567:-_ENSG00000180817_ENST00000373232|hu_hu|motif|central (ssRNA)
RNA: GGGAGUUCUACAGUCCGACGAUCUAAAGGGUCCUUUGUAGCAAUCUCCAUUUUUGCAUUAGACCAGCGUGGUACUUCAACGGCCAUGUGAAACACAUCCUUAUCUGCAUAAAUUGGAAUAUCAUGAAAUGGAGAUAUAUAUUGCAACAGAGGAUUGAGCAUCA
B14: chr14:105235747:105235748:-_ENSG00000142208_ENST00000407796|hu_hu|motif|central (ssRNA)
RNA: B6 RNA with U82G, A83G
B15: chr2:47387610:47387611:-_ENSG00000143933_ENST00000272298|hu_mus|FALSE|FALSE (ssRNA)
RNA: GGGAGUUCUACAGUCCGACGAUCUCCACGCAGAGUUACAGCUCCACACUUCAACAACAACAUGCUGACAGUUCCUAAAAGCUACUUUAAAAAAGGCAUAACCCAGAUGUUCCCUCAUUGGACCAACUCCAUCUAAGUUUAGAUCAACAGAGGAUUGAGCAUCA
B16: chr8:104447970:104447971:+_ENSG00000164934_ENST00000297579|hu_hu|hu_hu_hu_mus_False|88_98 (ssRNA)
RNA: GGGAGUUCUACAGUCCGACGAUCAUACACUUCCCUGCUUCGACUUUUGUCUACAGGAAAGAUUCUAAUAGACUUAUCAAAGCUGGCAGACACAAAUUCCUUCCCAGUGGGAGAGUAGUCCACAUCAAGUACUGCAGACACGUGCAACAGAGGAUUGAGCAUCA
B17: chr3:150289932:150289933:+_ENSG00000144895_ENST00000460851|hu_hu|hu_hu_hu_mus_False|28_58 (ssRNA)
RNA: GGGAGUUCUACAGUCCGACGAUCCUUGUAGUUUUUAACAUCCCAUACUUCCAUUUGUCCUCGAAGAUUUCCAAAUCCAGCUAAUACUAAUAUAUGUCCAUGAGGGCUAUAGUAGGCUGCGUUGCGAGGACCAGUCCCAAAGUCCAACAGAGGAUUGAGCAUCA
B18: chr13:51516861:51516862:+_ENSMUSG00000067586_ENSMUST00000087978|mus_mus|FALSE|FALSE (ssRNA)
RNA: GGGAGUUCUACAGUCCGACGAUCCUUGGUGACAUAGAGAAGGGCAAGGCCAAUGAUGGAGCAGAACUUCUUGGCAGUGACCUAUAUACACCAGGAGUGACAUGAGGGGAAGUCUUUAGUUAGUCAGACCAGGGUUACCUAAGGCAACAGAGGAUUGAGCAUCA
B19: chr19:5940991:5940992:-_ENSMUSG00000024833_ENSMUST00000025752|mus_hu|FALSE|FALSE (ssRNA)
RNA: GGGAGUUCUACAGUCCGACGAUCGUUCACACAGACACAGCCGAGGACAUCCUUCACGAAGUACCUCAGCUCUGACGGGAUGAUGAGGACAUCUGGGGUGACAGGCAGCUGUGCGUAAACAUAGAACGACUCAUAGUCAAUGGCCAACAGAGGAUUGAGCAUCA
B20: chr6:168291551:168291552:+_ENSG00000130396_ENST00000400822|hu_mus|motif|central (ssRNA)
RNA: GGGAGUUCUACAGUCCGACGAUCAUGUUUCUUCAUUUUCUUUGGGAUGUAGUCCGGUGGUCUCCUCUUCAACUGAAAGACGGAAAUCCCUUUGUCACUUGGCCAUUCCCUGAAGAUUUGUAAAGGACAUUCAUCAUCGUCAAGCAACAGAGGAUUGAGCAUCA
B21: chr16:50257146:50257147:+_ENSG00000121274_ENST00000436909|hu_mus|FALSE|FALSE (ssRNA)
RNA: GGGAGUUCUACAGUCCGACGAUCUAUCCGGAUGCCAGUCUUUAAGUAAUUGAAGUGCCGUCCAUAUAAUUCAAAAAACUCUAUUAAGAGAACACCAUAGUUUGUAUUGGGGAUGCAAGCAUCUUCCCUGGGAUGUAACUGAAGCAACAGAGGAUUGAGCAUCA
B22: chr1:39494447:39494448:+_ENSG00000168653_ENST00000372967|hu_mus|hu_hu_hu_mus_False|18_18 (ssRNA)
RNA: GGGAGUUCUACAGUCCGACGAUCGCACCGAGCGGCGUUCUUAUAGGGCUGUUCUGCGCUUAGGAACAUAAAGUGCCGGUCCAGGCUGAUGCCCAGCUUUUUCUGUAUGUCAAGGAAAGGCAUGGCCCUGCAGUGCCCUUGUCACAACAGAGGAUUGAGCAUCA

What follows are binders tested against T1, UNK ZnF1-3 (assay: nsRBNS (natural sequence RNA bind-n-seq); RBNS binding buffer (assumed for nsRBNS): 25 mM Tris pH 7.5, 150 mM KCl, 3 mM MgCl2, 0.01% Triton X-100, 500 ug/ml BSA, 20 U/ml SUPERase-In, 4 C; UNK is unkempt and MSI1 is Musashi-1; names of the RNAs are library labels; protein concentration not given here; high values mean tight binding).

| Binder | binding signal [enrichment R] |
| --- | --- |
| B1 | 0.553 |
| B2 | 0.813 |
| B3 | 1.54 |
| B4 | 3.57 |
| B5 | 0.363 |
| B6 | 7.85 |
| B7 | 0.818 |
| B8 | 1.14 |
| B9 | 1.26 |
| B10 | 4.04 |
| B11 | 2.39 |
| B12 | 0.637 |
| B13 | 0.593 |
| B14 | 5.41 |
| B15 | 1.21 |
| B16 | 0.947 |
| B17 | 1.1 |
| B18 | 1.32 |
| B19 | 1.51 |
| B20 | 0.653 |
| B21 | 1.63 |
| B22 | 0.805 |
